Results published in ChEMBL document CHEMBL1961873, “Compounds: GSK PKIS; Assays: Nanosyn kinase panel” (2012).

Key:
[1] = biological target: Serine/threonine-protein kinase pim-2 (Homo sapiens) (UniProt Q9P1W9); conditions: at 1 µM;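 also: each value is a mean of the inhibition measurements against the kinase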
[2] = biological target: Serine/threonine-protein kinase pim-3 (Homo sapiens) (UniProt Q86V86); conditions: at 0.1 µM
[3] = biological target: Serine/threonine-protein kinase pim-3 (Homo sapiens) (UniProt Q86V86); conditions: at 1 µM
[4] = biological target: T1, MAP kinase-activated protein kinase 5 (Homo sapiens) (UniProt Q8IW41); conditions: at 0.1 µM
T1 sequence (whole entry): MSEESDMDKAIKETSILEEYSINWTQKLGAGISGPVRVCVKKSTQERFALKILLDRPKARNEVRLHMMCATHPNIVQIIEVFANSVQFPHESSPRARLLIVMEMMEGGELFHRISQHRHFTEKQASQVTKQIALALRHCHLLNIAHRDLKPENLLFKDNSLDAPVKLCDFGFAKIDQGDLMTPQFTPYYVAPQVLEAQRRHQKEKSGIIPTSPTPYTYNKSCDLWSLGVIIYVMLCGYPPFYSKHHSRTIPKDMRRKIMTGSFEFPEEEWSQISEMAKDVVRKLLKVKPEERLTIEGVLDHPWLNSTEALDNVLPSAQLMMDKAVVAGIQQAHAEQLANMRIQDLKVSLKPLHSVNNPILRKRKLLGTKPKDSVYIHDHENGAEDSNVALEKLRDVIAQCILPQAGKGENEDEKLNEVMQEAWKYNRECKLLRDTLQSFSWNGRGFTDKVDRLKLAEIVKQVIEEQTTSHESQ

[5] = biological target: T1, MAP kinase-activated protein kinase 5 (Homo sapiens); conditions: at 1 µM
[6] = biological target: Serine/threonine-protein kinase SIK1 (Homo sapiens) (UniProt P57059); conditions: at 0.1 µM
[7] = biological target: Serine/threonine-protein kinase SIK1 (Homo sapiens) (UniProt P57059); conditions: at 1 µM
[8] = biological target: Serine/threonine-protein kinase SIK2 (Homo sapiens) (UniProt Q9H0K1); conditions: at 0.1 µM
[9] = biological target: Serine/threonine-protein kinase SIK2 (Homo sapiens) (UniProt Q9H0K1); conditions: at 1 µM
[10] = biological target: T2, Serine/threonine-protein kinase TBK1 (Homo sapiens) (UniProt Q9UHD2); conditions: at 0.1 µM
T2 sequence (whole entry): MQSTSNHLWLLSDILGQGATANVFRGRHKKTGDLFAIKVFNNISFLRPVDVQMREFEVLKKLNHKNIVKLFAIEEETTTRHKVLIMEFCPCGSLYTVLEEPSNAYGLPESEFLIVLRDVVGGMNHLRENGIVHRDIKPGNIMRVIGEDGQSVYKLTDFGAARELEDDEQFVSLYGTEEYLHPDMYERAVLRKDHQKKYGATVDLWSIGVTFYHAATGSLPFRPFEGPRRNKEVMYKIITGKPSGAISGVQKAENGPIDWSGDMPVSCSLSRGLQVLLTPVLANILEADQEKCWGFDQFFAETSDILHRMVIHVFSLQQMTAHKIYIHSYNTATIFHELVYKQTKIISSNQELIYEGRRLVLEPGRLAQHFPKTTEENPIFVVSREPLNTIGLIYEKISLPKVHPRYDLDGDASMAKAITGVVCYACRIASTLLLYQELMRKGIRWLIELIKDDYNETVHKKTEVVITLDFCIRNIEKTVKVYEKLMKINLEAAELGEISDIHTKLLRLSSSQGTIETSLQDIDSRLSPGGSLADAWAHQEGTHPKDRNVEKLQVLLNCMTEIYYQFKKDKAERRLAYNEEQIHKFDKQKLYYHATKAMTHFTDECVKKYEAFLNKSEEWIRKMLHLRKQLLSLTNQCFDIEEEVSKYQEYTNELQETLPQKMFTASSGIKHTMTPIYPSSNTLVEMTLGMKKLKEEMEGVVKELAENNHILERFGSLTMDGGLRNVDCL

[11] = biological target: T2, Serine/threonine-protein kinase TBK1 (Homo sapiens); conditions: at 1 µM
[12] = biological target: T3, Testis-specific serine/threonine-protein kinase 1 (Homo sapiens) (UniProt Q9BXA7); conditions: at 0.1 µM
T3 sequence (whole entry): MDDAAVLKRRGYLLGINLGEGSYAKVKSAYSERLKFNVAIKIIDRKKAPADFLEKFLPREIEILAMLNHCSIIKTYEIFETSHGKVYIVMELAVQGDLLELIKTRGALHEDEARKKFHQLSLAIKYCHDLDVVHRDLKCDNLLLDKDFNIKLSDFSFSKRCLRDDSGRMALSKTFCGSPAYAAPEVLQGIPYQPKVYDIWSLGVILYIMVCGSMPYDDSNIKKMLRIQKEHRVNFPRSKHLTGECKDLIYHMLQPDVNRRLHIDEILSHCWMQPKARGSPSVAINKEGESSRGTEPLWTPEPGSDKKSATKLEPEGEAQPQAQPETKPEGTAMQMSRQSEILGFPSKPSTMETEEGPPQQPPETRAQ

[13] = biological target: T3, Testis-specific serine/threonine-protein kinase 1 (Homo sapiens); conditions: at 1 µM
[14] = biological target: T4, Testis-specific serine/threonine-protein kinase 2 (Homo sapiens) (UniProt Q96PF2); conditions: at 0.1 µM
T4 sequence (whole entry): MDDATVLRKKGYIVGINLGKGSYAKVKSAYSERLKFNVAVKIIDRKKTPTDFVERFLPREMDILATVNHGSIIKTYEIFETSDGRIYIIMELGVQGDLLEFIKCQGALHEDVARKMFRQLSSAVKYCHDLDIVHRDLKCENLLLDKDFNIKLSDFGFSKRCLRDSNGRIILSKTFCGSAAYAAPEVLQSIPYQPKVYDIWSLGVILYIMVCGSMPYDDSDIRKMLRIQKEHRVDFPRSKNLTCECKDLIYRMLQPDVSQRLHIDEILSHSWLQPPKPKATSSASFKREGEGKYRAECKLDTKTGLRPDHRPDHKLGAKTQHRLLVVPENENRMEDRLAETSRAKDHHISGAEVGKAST

[15] = biological target: T4, Testis-specific serine/threonine-protein kinase 2 (Homo sapiens); conditions: at 1 µM
[16] = biological target: Casein kinase I isoform alpha (Homo sapiens) (UniProt P48729); conditions: at 0.1 µM
[17] = biological target: Casein kinase I isoform alpha (Homo sapiens) (UniProt P48729); conditions: at 1 µM
[18] = biological target: Casein kinase I isoform gamma-1 (Homo sapiens) (UniProt Q9HCP0); conditions: at 0.1 µM
[19] = biological target: Casein kinase I isoform gamma-1 (Homo sapiens) (UniProt Q9HCP0); conditions: at 1 µM
[20] = biological target: Casein kinase I isoform gamma-2 (Homo sapiens) (UniProt P78368); conditions: at 0.1 µM;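 also: values are mean inhibition figures reported as part of the GSK PKIS dataset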
Sequence of Casein kinase I isoform gamma-2 (Homo sapiens) (P78368 whole entry, looked up, canonical isoform): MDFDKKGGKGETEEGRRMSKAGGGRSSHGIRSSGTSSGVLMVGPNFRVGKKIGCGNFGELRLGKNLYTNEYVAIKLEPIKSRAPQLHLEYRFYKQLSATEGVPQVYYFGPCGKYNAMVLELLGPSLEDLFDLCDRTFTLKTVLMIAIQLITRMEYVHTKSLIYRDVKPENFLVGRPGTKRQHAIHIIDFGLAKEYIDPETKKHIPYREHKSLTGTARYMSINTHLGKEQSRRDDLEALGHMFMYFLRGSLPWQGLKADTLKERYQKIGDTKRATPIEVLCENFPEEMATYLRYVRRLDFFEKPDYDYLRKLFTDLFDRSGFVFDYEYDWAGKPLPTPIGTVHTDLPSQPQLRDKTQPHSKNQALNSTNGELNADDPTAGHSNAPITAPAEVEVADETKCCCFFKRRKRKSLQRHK

Sequence of Serine/threonine-protein kinase pim-2 (Homo sapiens) (Q9P1W9 whole entry, looked up): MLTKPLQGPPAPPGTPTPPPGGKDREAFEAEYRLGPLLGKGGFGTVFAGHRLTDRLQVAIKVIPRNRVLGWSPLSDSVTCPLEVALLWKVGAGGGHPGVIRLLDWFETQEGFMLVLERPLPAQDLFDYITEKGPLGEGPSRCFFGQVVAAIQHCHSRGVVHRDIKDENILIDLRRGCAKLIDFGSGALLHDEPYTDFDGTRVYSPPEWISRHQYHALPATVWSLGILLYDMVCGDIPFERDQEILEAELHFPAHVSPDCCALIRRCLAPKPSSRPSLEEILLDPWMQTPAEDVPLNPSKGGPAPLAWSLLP
Sequence of Serine/threonine-protein kinase SIK1 (Homo sapiens) (P57059 whole entry): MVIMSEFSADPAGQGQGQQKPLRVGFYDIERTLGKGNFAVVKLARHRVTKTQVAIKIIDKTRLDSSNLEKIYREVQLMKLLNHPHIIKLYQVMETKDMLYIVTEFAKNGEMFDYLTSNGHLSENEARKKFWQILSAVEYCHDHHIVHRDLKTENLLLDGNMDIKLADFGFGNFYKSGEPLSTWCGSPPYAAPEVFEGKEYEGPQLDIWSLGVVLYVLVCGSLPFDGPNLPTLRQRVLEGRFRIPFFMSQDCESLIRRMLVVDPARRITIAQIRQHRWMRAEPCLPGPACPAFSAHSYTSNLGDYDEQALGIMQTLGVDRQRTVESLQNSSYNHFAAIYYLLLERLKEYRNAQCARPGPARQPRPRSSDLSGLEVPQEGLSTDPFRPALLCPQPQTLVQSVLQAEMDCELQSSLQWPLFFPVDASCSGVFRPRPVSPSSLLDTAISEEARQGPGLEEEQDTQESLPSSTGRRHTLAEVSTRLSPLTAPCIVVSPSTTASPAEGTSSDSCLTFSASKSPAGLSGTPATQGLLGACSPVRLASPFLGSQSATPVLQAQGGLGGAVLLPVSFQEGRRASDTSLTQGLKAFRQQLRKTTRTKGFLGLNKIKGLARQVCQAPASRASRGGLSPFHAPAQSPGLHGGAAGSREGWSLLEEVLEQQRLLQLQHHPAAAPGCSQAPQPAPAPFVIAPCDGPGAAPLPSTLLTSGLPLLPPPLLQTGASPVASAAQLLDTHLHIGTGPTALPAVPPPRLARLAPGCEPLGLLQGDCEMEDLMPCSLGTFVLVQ
Sequence of Serine/threonine-protein kinase SIK2 (Homo sapiens) (Q9H0K1 whole entry, looked up): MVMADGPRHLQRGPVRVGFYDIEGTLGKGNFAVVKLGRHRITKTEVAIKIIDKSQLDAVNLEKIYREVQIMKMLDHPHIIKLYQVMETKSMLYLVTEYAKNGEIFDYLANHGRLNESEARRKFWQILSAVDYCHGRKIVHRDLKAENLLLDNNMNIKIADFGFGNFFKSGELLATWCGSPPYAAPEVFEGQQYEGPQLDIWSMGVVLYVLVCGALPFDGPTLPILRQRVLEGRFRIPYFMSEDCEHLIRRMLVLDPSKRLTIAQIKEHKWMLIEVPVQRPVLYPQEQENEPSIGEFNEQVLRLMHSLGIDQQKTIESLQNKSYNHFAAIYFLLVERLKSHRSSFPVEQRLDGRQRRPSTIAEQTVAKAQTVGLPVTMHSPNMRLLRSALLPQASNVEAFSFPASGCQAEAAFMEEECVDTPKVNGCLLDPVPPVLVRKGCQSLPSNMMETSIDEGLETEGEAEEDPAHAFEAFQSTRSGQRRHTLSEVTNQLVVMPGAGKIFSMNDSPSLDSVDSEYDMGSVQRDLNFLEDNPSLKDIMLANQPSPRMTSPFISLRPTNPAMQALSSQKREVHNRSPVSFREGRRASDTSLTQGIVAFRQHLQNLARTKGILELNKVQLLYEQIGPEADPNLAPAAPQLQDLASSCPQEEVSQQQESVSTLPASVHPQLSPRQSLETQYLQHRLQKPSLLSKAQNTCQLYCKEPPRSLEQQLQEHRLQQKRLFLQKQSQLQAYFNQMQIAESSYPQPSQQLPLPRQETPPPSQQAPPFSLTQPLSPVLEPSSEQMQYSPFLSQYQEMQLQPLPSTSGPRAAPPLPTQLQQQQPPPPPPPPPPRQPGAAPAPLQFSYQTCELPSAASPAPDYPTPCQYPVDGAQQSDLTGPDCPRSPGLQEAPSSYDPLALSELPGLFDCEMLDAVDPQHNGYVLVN
Sequence of Casein kinase I isoform alpha (Homo sapiens) (P48729 2-337 limits assumed): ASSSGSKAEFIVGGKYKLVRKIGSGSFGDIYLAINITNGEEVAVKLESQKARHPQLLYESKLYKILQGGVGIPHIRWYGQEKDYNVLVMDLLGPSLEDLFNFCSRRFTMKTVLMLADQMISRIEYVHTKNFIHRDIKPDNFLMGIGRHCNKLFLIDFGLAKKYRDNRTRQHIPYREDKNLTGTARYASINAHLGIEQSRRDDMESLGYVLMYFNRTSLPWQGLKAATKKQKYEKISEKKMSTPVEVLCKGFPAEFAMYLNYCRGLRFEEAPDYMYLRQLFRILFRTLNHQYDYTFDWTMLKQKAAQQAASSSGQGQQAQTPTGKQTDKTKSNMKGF
Sequence of Casein kinase I isoform gamma-1 (Homo sapiens) (Q9HCP0 whole entry, looked up, canonical isoform): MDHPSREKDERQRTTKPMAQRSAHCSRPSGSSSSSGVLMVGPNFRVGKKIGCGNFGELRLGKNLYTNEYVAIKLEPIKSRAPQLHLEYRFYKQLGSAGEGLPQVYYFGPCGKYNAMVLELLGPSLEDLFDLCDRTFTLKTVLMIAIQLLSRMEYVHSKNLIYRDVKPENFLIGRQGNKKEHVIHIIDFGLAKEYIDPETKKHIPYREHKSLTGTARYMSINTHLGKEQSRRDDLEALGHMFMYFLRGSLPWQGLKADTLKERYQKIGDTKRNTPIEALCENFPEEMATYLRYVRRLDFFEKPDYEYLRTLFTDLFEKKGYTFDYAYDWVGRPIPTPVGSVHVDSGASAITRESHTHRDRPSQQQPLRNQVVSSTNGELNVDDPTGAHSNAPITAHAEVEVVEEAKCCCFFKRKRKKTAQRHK

Row | SMILES | inhibition [1] [%] | inhibition [2] [%] | inhibition [3] [%] | inhibition [4] [%] | inhibition [5] [%] | inhibition [6] [%] | inhibition [7] [%] | inhibition [8] [%] | inhibition [9] [%] | inhibition [10] [%] | inhibition [11] [%] | inhibition [12] [%] | inhibition [13] [%] | inhibition [14] [%] | inhibition [15] [%] | inhibition [16] [%] | inhibition [17] [%] | inhibition [18] [%] | inhibition [19] [%] | inhibition [20] [%]
1 | Nc1nccc(-c2c(-c3ccc(F)cc3)ncn2C2CCC(O)CC2)n1 (stereo not given) | 0.53 | 0.04 | 0.35 | -0.92 | -0.32 | 0.06 | 4.75 | -0.25 | 28.6 | 5.52 | 1.41 | -2.82 | -1.96 | -1.46 | -0.41 | 62.4 | 90.1 | -1.19 | 5.79 | -1.13
2 | CN(c1ccc(NC(=O)Nc2c(Cl)cccc2Cl)cc1)c1ccnc(Nc2cccc(CS(C)(=O)=O)c2)n1 | 0.1 | 1.1 | 3.85 | 1.58 | 1.46 | 5.71 | 13.3 | 9.6 | 10.2 | 3.74 | 8.89 | 1.9 | 3.33 | 0.55 | 1.93 | 1.15 | 1.15 | 0.39 | 1.32 | 1.06
3 | COc1cc(C)c(N(C)C(=O)CN(C)C)cc1Nc1nc(Nc2cccc(F)c2C(N)=O)c2cc[nH]c2n1 | -2.78 | -0.52 | 0.76 | 0.02 | -1.14 | 3.07 | 5.4 | 4.5 | 2.04 | 1.26 | 3.23 | 3.79 | 16.4 | 1.25 | 4.87 | -0.71 | 6 | -0.75 | 11.3 | -2.38
4 | COc1cc2ncn(-c3cc(OCc4ccccc4C(F)(F)F)c(C(C)=O)s3)c2cc1OC | 0.86 | 0.65 | -0.5 | 1.07 | 0.82 | -0.57 | 5.68 | -0.99 | 7.06 | 2.89 | 2.12 | 2.55 | 3.05 | 1.34 | 1.53 | 3.35 | 2.73 | 2.77 | 3.34 | 2.24
5 | O=C(Nc1n[nH]c2cc(-c3cc(F)ccc3F)ccc12)C1CC1 | -0.55 | -2.08 | -1.66 | 0.74 | 0.41 | 5.25 | 11.2 | 10.9 | 21.9 | 3.98 | 5.44 | 2.75 | 2.04 | 1.22 | 0.5 | 0.79 | 1.31 | 3.28 | 3.73 | 2.53
